Test results taken from PubChem BioAssay AID1159580 (chemical genetic matrix, 2015).
Hit rate of the full screen: of about 5,500 compounds, about 2,000 (36%) were called active. About 18% were inconclusive and are not listed. This is one part of the list. Unmarked numbers belong to inactive results. Rule as the data show it: active = normalized growth mostly below about 0.91 (no sharp cut-off); inconclusive = no clear call, values can overlap the other calls; inactive = mostly above about 0.92.

Test: chemical genetic growth profiling, strain panel (AID 1159580);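 also: tested at 20 µM; growth read once vehicle control cultures reached saturation at 30 °C; 1 = growth at the plate median or of vehicle wells; lower values mean less growth of the strain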
Conditions: growth OD
[1] = S. cerevisiae deletion strains, locus YDL101C, strain DUN1, hits give low values
[2] = S. cerevisiae deletion strains, locus YHR030C, strain SLT2, hits give low values
[3] = S. cerevisiae deletion strains, locus YJR075W, strain HOC1, hits give low values
[4] = S. cerevisiae deletion strains, locus YMR263W, strain SAP30, hits give low values
[5] = S. cerevisiae deletion strains, locus YMR307W, strain GAS1, hits give low values
[6] = S. cerevisiae deletion strains, locus YNL153C, strain GIM3, hits give low values
[7] = S. cerevisiae deletion strains, locus YPL241C, strain CIN2, hits give low values
[8] = S. cerevisiae deletion strains, locus YAL013W, strain DEP1, hits give low values
[9] = S. cerevisiae deletion strains, locus YBR229C, strain ROT2, hits give low values
[10] = S. cerevisiae deletion strains, locus YDR150W, strain NUM1, hits give low values
[11] = S. cerevisiae deletion strains, locus YEL061C, strain CIN8, hits give low values
[12] = S. cerevisiae deletion strains, locus YGR078C, strain PAC10, hits give low values
[13] = S. cerevisiae deletion strains, locus YHR087W, strain rtc3, hits give low values
[14] = S. cerevisiae deletion strains, locus YJR043C, strain POL32, hits give low values
[15] = S. cerevisiae deletion strains, locus YLR039C, strain RIC1, hits give low values
[16] = S. cerevisiae deletion strains, locus YLR058C, strain SHM2 (second series), hits give low values
[17] = S. cerevisiae deletion strains, locus YLR085C, strain ARP6, hits give low values
[18] = S. cerevisiae deletion strains, locus YLR262C, strain YPT6, hits give low values
[19] = S. cerevisiae deletion strains, locus YML094W, strain GIM5, hits give low values
[20] = S. cerevisiae deletion strains, locus YMR219W, strain ESC1, hits give low values
[21] = S. cerevisiae deletion strains, locus YNL298W, strain CLA4 (second series), hits give low values
[22] = S. cerevisiae deletion strains, locus YNL322C, strain KRE1, hits give low values
[23] = S. cerevisiae deletion strains, locus YNR030W, strain Alg12, hits give low values
[24] = S. cerevisiae deletion strains, locus YPL055C, strain LGE1, hits give low values
[25] = S. cerevisiae deletion strains, locus YPR135W, strain CTF4, hits give low values
[26] = S. cerevisiae strains, strain wild type, hits give low values

## Cn1c(CSCCOc2ccccc2)nnc1SCc1ccc(Cl)cc1Cl
S. cerevisiae deletion strains, locus YAR019C, strain CDC15, hits give low values
  normalized growth: 0.985
S. cerevisiae deletion strains, locus YBL105C, strain PKC1, hits give low values
  normalized growth: 0.982
S. cerevisiae deletion strains, locus YBR135W, strain CKS1, hits give low values
  normalized growth: 0.98
S. cerevisiae deletion strains, locus YBR136W, strain MEC1, hits give low values
  normalized growth: 0.98
S. cerevisiae deletion strains, locus YBR160W, strain CDC28, hits give low values
  normalized growth: 0.98
S. cerevisiae deletion strains, locus YDL017W, strain CDC7, hits give low values
  normalized growth: 0.986
S. cerevisiae deletion strains, locus YDL028C, strain MPS1, hits give low values
  normalized growth: 0.992
[1]
  normalized growth: 0.995
S. cerevisiae deletion strains, locus YDL108W, strain KIN28, hits give low values
  normalized growth: 0.986
S. cerevisiae deletion strains, locus YDL132W, strain cdc53, hits give low values
  normalized growth: 0.968
S. cerevisiae deletion strains, locus YDL214C, strain PRR2, hits give low values
  normalized growth: 0.984
S. cerevisiae deletion strains, locus YDR052C, strain DBF4, hits give low values
  normalized growth: 0.982
S. cerevisiae deletion strains, locus YDR054C, strain cdc34, hits give low values
  normalized growth: 0.985
S. cerevisiae deletion strains, locus YDR226W, strain ADK1, hits give low values
  normalized growth: 0.971
S. cerevisiae deletion strains, locus YDR477W, strain SNF1, hits give low values
  normalized growth: 1.02
S. cerevisiae deletion strains, locus YER123W, strain YCK3, hits give low values
  normalized growth: 0.98
S. cerevisiae deletion strains, locus YER133W, strain GLC7, hits give low values
  normalized growth: 1
S. cerevisiae deletion strains, locus YFL009W, strain cdc4, hits give low values
  normalized growth: 0.983
S. cerevisiae deletion strains, locus YFL029C, strain CAK1, hits give low values
  normalized growth: 0.99
S. cerevisiae deletion strains, locus YFR003C, strain YPI1, hits give low values
  normalized growth: 0.987
S. cerevisiae deletion strains, locus YFR019W, strain FAB1, hits give low values
  normalized growth: 0.946
S. cerevisiae deletion strains, locus YFR028C, strain CDC14, hits give low values
  normalized growth: 0.989
S. cerevisiae deletion strains, locus YGR040W, strain KSS1, hits give low values
  normalized growth: 1.01
S. cerevisiae deletion strains, locus YGR052W, strain FMP48, hits give low values
  normalized growth: 1.12
S. cerevisiae deletion strains, locus YGR092W, strain DBF2, hits give low values
  normalized growth: 0.984
[2]
  normalized growth: 0.829 (active)
S. cerevisiae deletion strains, locus YHR079C, strain IRE1, hits give low values
  normalized growth: 0.97
S. cerevisiae deletion strains, locus YHR082C, strain KSP1, hits give low values
  normalized growth: 1.02
S. cerevisiae deletion strains, locus YHR205W, strain SCH9, hits give low values
  normalized growth: 0.969
S. cerevisiae deletion strains, locus YIL147C, strain SLN1, hits give low values
  normalized growth: 0.985
S. cerevisiae deletion strains, locus YJL095W, strain BCK1, hits give low values
  normalized growth: 0.911
S. cerevisiae deletion strains, locus YJL128C, strain PBS2, hits give low values
  normalized growth: 0.905
S. cerevisiae deletion strains, locus YJL157C, strain FAR1, hits give low values
  normalized growth: 1.01
S. cerevisiae deletion strains, locus YJR016C, strain ILV3, hits give low values
  normalized growth: 0.982
S. cerevisiae deletion strains, locus YJR066W, strain TOR1 (second series), hits give low values
  normalized growth: 0.977
S. cerevisiae deletion strains, locus YJR066W, strain TOR1, hits give low values
  normalized growth: 0.995
S. cerevisiae deletion strains, locus YKL048C, strain ELM1, hits give low values
  normalized growth: 0.963
S. cerevisiae deletion strains, locus YKL067W, strain YNK1, hits give low values
  normalized growth: 0.994
S. cerevisiae deletion strains, locus YKL101W, strain HSL1, hits give low values
  normalized growth: 0.981
S. cerevisiae deletion strains, locus YKL193C, strain SDS22, hits give low values
  normalized growth: 0.998
S. cerevisiae deletion strains, locus YKL203C, strain TOR2, hits give low values
  normalized growth: 1.07
S. cerevisiae deletion strains, locus YLR113W, strain HOG1, hits give low values
  normalized growth: 1
S. cerevisiae deletion strains, locus YLR133W, strain CKI1, hits give low values
  normalized growth: 0.982
S. cerevisiae deletion strains, locus YLR403W, strain SFP1, hits give low values
  normalized growth: 1.01
S. cerevisiae deletion strains, locus YML070W, strain DAK1, hits give low values
  normalized growth: 1
S. cerevisiae deletion strains, locus YMR001C, strain CDC5, hits give low values
  normalized growth: 0.988
S. cerevisiae deletion strains, locus YMR205C, strain PFK2 (second series), hits give low values
  normalized growth: 0.994
S. cerevisiae deletion strains, locus YMR277W, strain FCP1, hits give low values
  normalized growth: 0.989
S. cerevisiae deletion strains, locus YNL006W, strain LST8, hits give low values
  normalized growth: 0.99
S. cerevisiae deletion strains, locus YNL020C, strain ARK1, hits give low values
  normalized growth: 0.974
S. cerevisiae deletion strains, locus YNL161W, strain CBK1, hits give low values
  normalized growth: 0.98
S. cerevisiae deletion strains, locus YNL183C, strain NPR1, hits give low values
  normalized growth: 0.996
S. cerevisiae deletion strains, locus YNL207W, strain RIO2, hits give low values
  normalized growth: 1
S. cerevisiae deletion strains, locus YNL222W, strain SSU72, hits give low values
  normalized growth: 0.984
S. cerevisiae deletion strains, locus YNL307C, strain MCK1 (second series), hits give low values
  normalized growth: 0.96
S. cerevisiae deletion strains, locus YOL078W, strain AVO1, hits give low values
  normalized growth: 0.994
S. cerevisiae deletion strains, locus YOL136C, strain PFK27, hits give low values
  normalized growth: 0.988
S. cerevisiae deletion strains, locus YOR061W, strain CKA2, hits give low values
  normalized growth: 1
S. cerevisiae deletion strains, locus YOR119C, strain RIO1, hits give low values
  normalized growth: 1.14
S. cerevisiae deletion strains, locus YOR231W, strain MKK1, hits give low values
  normalized growth: 0.992
S. cerevisiae deletion strains, locus YOR329C, strain SCD5, hits give low values
  normalized growth: 0.986
S. cerevisiae deletion strains, locus YPL031C, strain PHO85, hits give low values
  normalized growth: 1.03
S. cerevisiae deletion strains, locus YPL153C, strain RAD53, hits give low values
  normalized growth: 1.03
S. cerevisiae deletion strains, locus YPL204W, strain HRR25, hits give low values
  normalized growth: 1.04
S. cerevisiae deletion strains, locus YPL209C, strain IPL1, hits give low values
  normalized growth: 0.99
S. cerevisiae deletion strains, locus YPL256C, strain CLN2, hits give low values
  normalized growth: 0.979
S. cerevisiae deletion strains, locus YPR025C, strain CCL1, hits give low values
  normalized growth: 0.986
S. cerevisiae deletion strains, locus YPR106W, strain ISR1, hits give low values
  normalized growth: 0.982
S. cerevisiae deletion strains, locus YPR111W, strain DBF20, hits give low values
  normalized growth: 0.969
S. cerevisiae deletion strains, strain NNK1, hits give low values
  normalized growth: 0.983
S. cerevisiae deletion strains, strain TSCII, hits give low values
  normalized growth: 0.988

## O=S(=O)(O)C1CCNCC1
S. cerevisiae deletion strains, locus YAL040C, strain CLN3, hits give low values
  normalized growth: 0.981
S. cerevisiae deletion strains, locus YCL061C, strain MRC1 (second series), hits give low values
  normalized growth: 1
S. cerevisiae deletion strains, locus YDR363W, strain ESC2, hits give low values
  normalized growth: 0.943
S. cerevisiae deletion strains, locus YER002W, strain NOP16, hits give low values
  normalized growth: 1
[3]
  normalized growth: 1.01
[4]
  normalized growth: 0.997
[5]
  normalized growth: 0.991
[6]
  normalized growth: 1.02
S. cerevisiae deletion strains, locus YNL175C, strain NOP13, hits give low values
  normalized growth: 0.995
S. cerevisiae deletion strains, locus YNL197C, strain WHI3, hits give low values
  normalized growth: 0.995
S. cerevisiae deletion strains, locus YNL224C, strain SQS1, hits give low values
  normalized growth: 0.995
S. cerevisiae deletion strains, locus YOR083W, strain WHI5 (second series), hits give low values
  normalized growth: 0.993
[7]
  normalized growth: 1

## CN1CCN(C=Nc2ncc(C(F)(F)F)cc2Cl)CC1
[8]
  normalized growth: 0.986
[9]
  normalized growth: 1.02
[1]
  normalized growth: 0.946
[10]
  normalized growth: 0.974
[11]
  normalized growth: 1.01
[12]
  normalized growth: 0.984
[2]
  normalized growth: 0.957
[13]
  normalized growth: 1.07
S. cerevisiae deletion strains, locus YJL187C, strain SWE1, hits give low values
  normalized growth: 1
[14]
  normalized growth: 0.996
[3]
  normalized growth: 0.989
[15]
  normalized growth: 0.976
[16]
  normalized growth: 0.996
[17]
  normalized growth: 0.949
[18]
  normalized growth: 0.995
[19]
  normalized growth: 1.01
[20]
  normalized growth: 1
[4]
  normalized growth: 0.999
[5]
  normalized growth: 1.01
[6]
  normalized growth: 0.991
[21]
  normalized growth: 0.975
[22]
  normalized growth: 0.978
[23]
  normalized growth: 1.02
S. cerevisiae deletion strains, locus YOL006C, strain TOP1, hits give low values
  normalized growth: 0.988
[24]
  normalized growth: 1.04
[7]
  normalized growth: 0.994
[25]
  normalized growth: 0.927
[26]
  normalized growth: 0.991

## CN(/N=C\c1ccccc1)c1ncc(C(F)(F)F)cc1Cl
[8]
  normalized growth: 0.975
[9]
  normalized growth: 0.949
S. cerevisiae deletion strains, locus YCL061C, strain MRC1, hits give low values
  normalized growth: 0.989
[1]
  normalized growth: 0.96
S. cerevisiae deletion strains, locus YDL134C, strain PPH21, hits give low values
  normalized growth: 0.988
[10]
  normalized growth: 0.897
[11]
  normalized growth: 0.938
[12]
  normalized growth: 0.934
[2]
  normalized growth: 0.392 (active)
[13]
  normalized growth: 0.905 (active)
[14]
  normalized growth: 0.99
[3]
  normalized growth: 0.921
[15]
  normalized growth: 0.89
[16]
  normalized growth: 0.953
[17]
  normalized growth: 0.775 (active)
[18]
  normalized growth: 0.88
[19]
  normalized growth: 0.929
[20]
  normalized growth: 0.978
[4]
  normalized growth: 0.99
[6]
  normalized growth: 0.984
[21]
  normalized growth: 0.949
[22]
  normalized growth: 0.974
[23]
  normalized growth: 0.89
[24]
  normalized growth: 0.901
[7]
  normalized growth: 1.02
[25]
  normalized growth: 0.907
[26]
  normalized growth: 0.98
